Laboratory results published in PubChem BioAssay (NCI).
The panel holds about 83,000 compounds, 20% with a hit somewhere; the sample as a whole holds those more often.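 Results are percent growth after 48 hours of single-concentration exposure. 100 means growth as in untreated cells, lower positive values show inhibition; negative values down to -100 show cell death.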 Unmarked numbers belong to inactive results. Calls of active or inactive are those of the source. Rule for the calls: active = growth percent below 10; inactive = the rest.

Key:
Assay in all cases: NCI-60 one-dose screen, 48 h (100 = growth as untreated, 0 = no growth, -100 = all killed)
Conditions in all cases: 10 µM unless noted
T-47D breast = test system: T-47D breast
BT-549 breast = test system: BT-549 breast
MDA-MB-435 melanoma = test system: MDA-MB-435 melanoma
SW-620 colon = test system: SW-620 colon
MCF7 breast = test system: MCF7 breast
HCT-116 colon = test system: HCT-116 colon
HCC-2998 colon = test system: HCC-2998 colon
KM12 colon = test system: KM12 colon

| SMILES | growth (T-47D breast) | growth (BT-549 breast) | growth (MDA-MB-435 melanoma) | growth (SW-620 colon) | growth (MCF7 breast) | growth (HCT-116 colon) | growth (HCC-2998 colon) | growth (KM12 colon) |
| --- | --- | --- | --- | --- | --- | --- | --- | --- |
| CCCCCCNC(=O)Oc1ccc(/C(=C(/C)Cc2ccc(OC)cc2)c2ccc(OCCN(C)C)cc2)cc1 | 25.8% | 88.1% | 67.8% | 35.4% | 20.4% | 26.7% | 52.4% | 56.3% |
| CC1CCCCC[N+]12CCCC2 (stereo not given) | 107% | 107% | 100% | 107% | 97.2% | 109% | 117% | 106% |
| COc1ccc(OC)c(Cn2cc3c(c2)-c2oncc2CC3)c1 | 36.1% | 33.3% | -40.1% (active) | 22.4% | 8.44% (active) | 16.8% | 66.6% | 28.9% |
| O=c1[nH]c(=S)[nH]c(O)c1/C=C1\C=Nc2ccccc21 | 98.4% | 76.9% | 47.3% | 36.2% | 62.2% | 39.5% | 99.6% | 47.7% |
| COc1cc(OC)c(/C=C/c2ccc3ccccc3[n+]2C)c(OC)c1 | 9.72% (active) | -0.0814% (active) | -30.6% (active) | 13.5% | 3.94% (active) | 2.2% (active) | 13.4% | -49.2% (active) |
| CCCCCSc1ccc2nc(NC(=O)OCCC)sc2c1 | 38.1% | 34.2% | -40.5% (active) | 22.9% | 14.3% | 25.3% | 74% | 24.9% |
| CCOC(=O)/C(C#N)=C(/CC)OCC | 100% | 95.2% | 105% | 102% | 94.9% | 92% | 113% | 97.7% |
| Oc1ccccc1/C=N/N=C/c1c(O)ccc2ccccc12 | 63.4% | 77.8% | 108% | 95% | 52.7% | 83% | 91.2% | 76.4% |
| Cc1sc(NC(=O)c2ccc(C(C)(C)C)cc2)c(C(=O)O)c1C | 87.5% | 88.8% | 96.1% | 60% | 62.2% | 45.3% | 71.2% | 28.8% |
| CN1NC(c2ccccc2)NN(C)C1=O | 95.7% | 109% | 102% | 91.1% | 96.3% | 101% | 103% | 118% |
| Oc1ccc(N=Nc2ccc(N=Nc3ccccc3)cc2)cc1 | 16.4% | 49% | 19.6% | 44.7% | 22.8% | 33.3% | 17.2% | 27.8% |
| COc1ccc2nc3cc(Cl)ccc3c(NCCCNC(C)=O)c2c1 | 38.1% | 88.7% | 41.3% | 27% | 15.8% | 21% | 50.3% | 30.7% |
| C=CCC(CCC(CC=C)C(=O)OCC)C(=O)OCC (stereo not given) | 105% | 96.3% | 104% | 103% | 89.6% | 100% | 113% | 99.8% |
| COc1ccc(/C=C(/C(=O)N2CCN(c3ccc(C)cc3)CC2)c2cc(OC)c(OC)c(OC)c2)cc1N | 97.2% | 16.6% | -43.8% (active) | 27.1% | 12% | 3.55% (active) | 31.8% | 3.83% (active) |
| CCC(CCCN1C(=O)c2ccccc2C1=O)Nc1cc(OC)cc2cccnc12 (stereo not given) | 66.3% | 92.9% | 105% | 95% | 20.8% | 105% | 147% | 110% |
| O=C(Nc1ccc(Cl)cn1)C1(c2ccccc2)CCCCC1 | 94.7% | 98.4% | 125% | 96.6% | 96.3% | 117% | 99.1% | 101% |
| Cc1ccc(OCCn2ccc(=O)n(CCOc3ccc(Cl)cc3C(=O)c3cc(C)cc(C)c3)c2=O)cc1 | 39.5% | 55.1% | -3.9% (active) | 29.7% | 22.4% | 34.5% | 64.5% | 36.9% |
| CC1(c2ccc(Br)cc2)NC(=O)NC1=O (stereo not given) | 82.2% | 90.4% | 113% | 106% | 101% | 99.5% | 106% | 101% |
| COc1ccc(Cn2cc3c(c2-c2ccccc2)CCc2cnoc2-3)cc1N | 37.2% | 36.2% | -27.9% (active) | 23.5% | 16% | 9.53% (active) | -1.21% (active) | 6.52% (active) |
| O=C(N/N=C\c1ccc(Cl)cc1)C(=O)N/N=C\c1ccc(Cl)cc1 | 99.2% | 95.4% | 108% | 113% | 96.5% | 106% | 110% | 106% |
| CC(=O)c1cc(Nc2cc(C)nc(N)n2)cc(C(C)=O)c1 | 85.9% | 98.7% | 117% | 92.2% | 110% | 97% | 51.9% | 97.3% |
| Cc1c(O)c(N=Nc2ccc(C(=O)O)c(O)c2)c2ccccc2c1O | 112% | 89.3% | 106% | 84.8% | 101% | 98.1% | 118% | 98.3% |
| CSCc1ncc(-c2ccc(C(F)(F)F)cc2)c(NC2CCCCCC2)n1 | 53.5% [25 µM] | 82.1% [25 µM] | 78.7% [25 µM] | 53.1% [25 µM] | 68% [25 µM] | 38.1% [25 µM] | 89.9% [25 µM] | 52.1% [25 µM] |
| CCCC(CCC)Oc1ccc(CCCC2=C(O)c3ccccc3C(=O)C2=O)cc1 | 65.4% | 35.5% | 37.4% | 28.1% | 29% | 16.7% | 13.4% | 23.7% |
| O=C1C=C(OCC=C(C(F)(F)F)C(F)(F)F)c2ccccc2C1=O | -68.9% (active) | 39% | -40.2% (active) | -34.9% (active) | -76.8% (active) | -33.3% (active) | -12.1% (active) | 43.3% |
